High-throughput results deposited in PubChem BioAssay by National Center for Advancing Translational Sciences (NCATS).
GLS inh: blocks human kidney-isoform glutaminase activity. Potency, µM (top dose mostly 45.5 µM), most hits filed as inhibitors. 410,000 compounds, 0.21% hits. GLS enzymatic activity, qHTS titration. AID 624170. O94925
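hKGA; 45 mM KH2PO4 pH 8.2 + 0.02% Tween-20; cpd via pin tool; 1 mM Gln soln; GluOx/HRP/Amplex Red; RT 30 min; fluor. t0 & final.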
BLM helicase inh: inhibitors of human Bloom syndrome helicase BLM. P54132. recombinant BLM DNA unwinding, fluorescence dequenching. Potency, µM (highest dose often 56.1 µM), most hits filed as inhibitors. 350,000 compounds, 0.2% hits. AID 2528; note: nearly all actives have a fitted effect of over 35% in size
RECQ1 inh-1: RECQ1 (human) helicase inhibition | RECQ1 DNA unwinding, red fluorescence kinetic read | Potency, µM (highest dose often 57.3 µM), usual class: inhibitors | 240,000 compounds, 0.54% hits; note: nearly all actives have a fitted effect of over 30% in size
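50 nM RECQ1T1 preincubated 15 min with compound in Tris pH 8.0 buffer with MgCl2, DTT, Tween-20 and 2.5 ug/ml poly(dI-dC); started with 200 nM TAMRA/BHQ-2 forked duplex and 2 mM ATP. Unwinding read as fluorescence (525/598 nm), two reads 2 h apart.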
Tb PGK inh: T. brucei PGK inhibition. Potency, µM (series often up to 57.5 µM), most hits filed as inhibitors. P07378. PGK/GAPDH coupled, Kinase-Glo luminescence, 60 min. 380,000 compounds, 0.043% hits; note: nearly all actives have a fitted effect of over 60% in size
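Recombinant glycosomal PGK reaction used 1,3-bisphosphoglycerate generated in-well by GAPDH (100nM final) in 100mM TEA pH 7.6, 5mM MgCl2, 0.01% Tween-20. After 60 minutes at room temperature, ATP was read by Kinase-Glo Plus luminescence end-point.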
TDP1 block: inhibitors of human tyrosyl-DNA phosphodiesterase TDP1. Q9NUW8. recombinant TDP1, AlphaScreen DNA substrate cleavage. Potency, µM (series often up to 130 µM), hits mostly inhibitors. 350,000 compounds, 0.28% hits; note: nearly all actives have a fitted effect of over 40% in size
Target sequence (Q9NUW8 whole entry, looked up): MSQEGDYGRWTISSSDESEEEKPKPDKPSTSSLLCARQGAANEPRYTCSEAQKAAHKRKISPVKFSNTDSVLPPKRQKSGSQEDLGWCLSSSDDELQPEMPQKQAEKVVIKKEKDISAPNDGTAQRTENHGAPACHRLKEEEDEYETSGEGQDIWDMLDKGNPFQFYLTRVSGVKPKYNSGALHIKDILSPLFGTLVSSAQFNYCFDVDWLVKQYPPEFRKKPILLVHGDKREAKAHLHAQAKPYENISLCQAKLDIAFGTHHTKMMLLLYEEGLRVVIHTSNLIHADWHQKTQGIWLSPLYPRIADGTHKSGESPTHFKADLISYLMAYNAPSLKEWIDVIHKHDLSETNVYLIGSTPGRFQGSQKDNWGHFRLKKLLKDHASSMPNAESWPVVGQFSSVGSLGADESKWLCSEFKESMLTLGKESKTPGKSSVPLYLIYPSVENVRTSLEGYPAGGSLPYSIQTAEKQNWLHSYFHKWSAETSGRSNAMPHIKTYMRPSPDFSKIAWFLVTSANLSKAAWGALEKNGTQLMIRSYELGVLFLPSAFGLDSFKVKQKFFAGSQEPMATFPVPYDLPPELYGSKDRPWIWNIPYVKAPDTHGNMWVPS
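Signal: AlphaScreen proximity between streptavidin donor and anti-FITC acceptor beads on intact substrate. Reaction: Tdp1 1 nM, substrate 15 nM final, 5 min RT after 15 min compound preincubation.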
APEX1 inh: APE1 (human) endonuclease inhibition | recombinant APE1, TAMRA/BHQ-2 abasic DNA cleavage fluorescence | Potency, µM (doses to about 65.8 µM), most hits filed as inhibitors | AID 2517 | 350,000 compounds, 0.35% hits; note: nearly all actives have a fitted effect of over 55% in size
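Substrate: short duplex with […] THF abasic site, 5'-TAMRA and 3'-BHQ-2, 50 nM final. APE1 at 0.75 nM, preincubated 15 min RT with compound. Fluorescence increase from first to third read measured activity.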
RECQ1 conf: confirmation of human RECQ1 helicase inhibitors | Potency, µM (top dose mostly 229 µM), hits mostly inhibitors | 610 compounds, 28% hits | AID 2708 | RECQ1 helicase DNA unwinding, fluorescence | shares compounds with RECQ1 inh-1; note: nearly all actives have a fitted effect of over 45% in size
ADP FP counter: counter-screen for RECQ1 inhibitors: ADP displacement; shares compounds with RECQ1 inh-1; ADP fluorescence polarization displacement counterscreen; Potency, µM (titrated, usually from 228 µM), hits mostly inhibitors; 530 compounds, 27% hits; note: nearly all actives have a fitted effect of over 45% in size
RECQ1 inh-2: confirmation of human RECQ1 helicase inhibitors; shares compounds with RECQ1 inh-1; recombinant RECQ1 DNA unwinding, red fluorescence; Potency, µM (top dose mostly 119 µM), most hits filed as inhibitors; 1,100 compounds, 15% hits; AID 504841; note: nearly all actives have a fitted effect of over 50% in size
A number is an active result; - = inactive; ? = inconclusive; . = no result shown; [ ] = another dose, or the depositor's remark. Sampled rows, rich in hits. Any-hit rate of the full collection: about 0.85%. Calls come from the whole dose curve; as a rule, active = well fitted curve in the direction sought with a large enough effect; inconclusive = small, poorly fitted or top-dose-only effect, or another doubt; inactive = no such curve, though single readings can be large; an effect the other way counts as inactive or inconclusive.

SMILES | GLS inh | BLM helicase inh | RECQ1 inh-1 | Tb PGK inh | TDP1 block | APEX1 inh | RECQ1 inh-2 | others
O=C(O)c1c(Cl)c(Cl)c(Cl)c(Cl)c1-c1c2cc(I)c(=O)c(I)c-2oc2c(I)c(O)c(I)cc12 | 14.1µM | 14.1µM | 14.1µM | . | - | 14.1µM | . | RECQ1 conf=44.7µM;ADP FP counter=0.891µM
COC(=O)NC(/C(C(=O)OC)=C(\C)NCc1ccccc1)c1ccc2ccccc2c1 (configuration not stated) | . | -[12.4 µM] | -[11.5 µM] | . | -[21 µM] | -[12.4 µM] | .
Cc1ccc(NC(=O)/C(C#N)=C\c2ccc(-c3ccc(Cl)cc3)o2)c(C)c1 | - | - | . | - | -[12.3 µM] | . | .
O=C(CC1C(=O)NCCN1Cc1ccc(-c2ccccc2)cc1)NCCOc1cccnc1 (configuration not stated) | - | - | ? | - | - | - | -
CC(Sc1nnc(COc2ccc(Cl)cc2)n1Cc1ccccc1)C(=O)O (configuration not stated) | - | - | - | - | - | - | . | RECQ1 conf=-;ADP FP counter=-
O=C(O)/C=C/C(=O)N1Cc2cc3ccccc3nc2C1 | ? | - | ? | - | 35.5µM | - | -
Cc1nc2sc(-c3ccccc3)cc2c(=O)n1-n1cccc1 | - | - | - | - | - | - | .
CCCCC/C=C\C/C=C\C/C=C\C/C=C\CCCC(=O)C(F)(F)F | . | ? | - | . | - | - | .
COc1cc(NC(=O)C2CCN(S(=O)(=O)c3cccc4nonc34)CC2)cc(OC)c1 | - | - | 16µM | - | - | - | -
CC[C@H](c1ccccc1)c1noc(CCN(CC)CC)n1 | - | . | . | . | . | . | .
CCN(CC)S(=O)(=O)c1ccc(OC)c(NC(=O)/C=C/c2ccco2)c1 | - | - | 25.1µM | - | . | - | -
Cc1ccccc1NC(=O)CN1C(=O)S/C(=C\c2ccc(-c3cccc(C(=O)O)c3C)o2)C1=O | - | - | - | - | - | - | .
CCOc1ccc(S(=O)(=O)Nc2nc3ccccc3nc2-n2ccc(=NC(=O)c3ccccc3C)cc2)cc1 | - | - | ? | - | - | - | -
CC(=O)OCCNc1nc(-c2ccccc2)nc2ccccc12 | - | - | ? | - | - | - | -
COC(=O)CCCC1=CC2=CC(=O)C(C)(OC(=O)c3cccs3)C(=O)C2=CO1 (configuration not stated) | . | - | ? | . | - | ? | ?
CCOC(=O)c1cc(-c2ccccc2)sc1NC(=O)CN1C(=O)NC(CC)(c2ccc(F)cc2)C1=O (configuration not stated) | - | - | 32µM | - | - | - | -
C/C(=N\N=C(c1ccccc1)c1ccccc1)c1cccs1 | - | - | 18µM | - | - | - | . | RECQ1 conf=-;ADP FP counter=-
Cc1cccc(C)c1-n1c(SCC(=O)NCCCCCC(=O)O)nnc1-c1cccc([S+](=O)([O-])N2CCCC2)c1 | . | . | . | . | . | - | .
Cc1ccc(-c2nn3c(C)nnc3s2)cc1NC(=O)c1ccc(Br)o1 | - | - | - | - | - | - | .
COc1ccc(C(=O)NCCCN2CCOCC2)cc1S(=O)(=O)N1CCCc2ccccc21 | - | - | 40µM | - | - | - | -
COc1ccc(/C=C2/SC(=O)N(CCC(=O)Nc3ccc(C)cc3)C2=O)cc1OC | . | - | - | . | - | - | .
COc1ccc(C)cc1S(=O)(=O)Nc1ccncc1 | - | - | 20µM | - | - | - | -
CCCN1C(=O)/C(=C\C=C2\N(CC)c3ccccc3C2(C)C)SC1=S | - | - | - | - | - | - | .
Cc1ccc(-n2nc(-c3ccco3)cc2C(=O)O)cc1 | 11µM | - | 20µM | - | . | ? | ?
CC1(C(=O)O)NCCc2cc(O)c(O)cc21 (configuration not stated) | . | . | 6.31µM | . | . | 5.62µM | . | RECQ1 conf=?;ADP FP counter=3.16µM
Cc1ccc(C(=O)N/N=C/c2cn(Cc3ccccc3)c3ccccc23)cn1 | - | - | - | - | - | - | .
CC(=O)C(Sc1ccc2nnc(-c3ccc(C)cc3)n2n1)C(C)=O | - | - | ? | - | - | - | ?
CNc1ccc(Br)cc(C(=O)/C=C/c2ccc3c(c2)OCO3)c1=O | - | - | ? | - | - | ? | ?
CN(C)c1ccc(C(=O)/C=C/c2ccc(Br)cc2)cc1 | - | - | - | . | - | - | .
O=C(O)CCCCCN1C(=O)/C(=C/c2cn(-c3ccccc3)nc2-c2cccs2)SC1=S | - | . | . | ? | . | . | .
